Data taken from PubChem BioAssay AID1159580 (chemical genetic matrix, 2015).
Among all 5,500 compounds or so, about 2,000 (36%) were called active. Roughly 18% stayed inconclusive and do not appear here. No stated cut-off is given here; in the data, active means normalized growth mostly below about 0.91 (no sharp cut-off); inconclusive means no clear call, values can overlap the other calls; inactive means mostly above about 0.92. The list shows a part of the results.

Assay: chemical genetic growth profiling, strain panel (AID 1159580);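 further: tested at 20 µM; growth read once vehicle control cultures reached saturation at 30 °C; 1 = growth at the plate median or of vehicle wells; lower values mean less growth of the strain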
Conditions: growth OD

Measured: normalized growth

CO[C@H]1[C@H](O)[C@H](O[C@H]2CC[C@]3(C)C4CC[C@]5(C)C(C6=CC(=O)OC6)CC[C@]5(O)C4CC[C@@H]3C2)O[C@@H](C)[C@@H]1O (some centres undefined)
inactive: S. cerevisiae deletion strains, locus YJR043C, strain POL32, hits give low values 1.02 | S. cerevisiae deletion strains, locus YJR075W, strain HOC1, hits give low values 1.02 | S. cerevisiae deletion strains, locus YKL009W, strain mrt4, hits give low values 0.996 | S. cerevisiae deletion strains, locus YKL068W, hits give low values 1 | S. cerevisiae deletion strains, locus YKL085W, strain MDH1 (second series), hits give low values 1.01 | S. cerevisiae deletion strains, locus YKL085W, strain MDH1, hits give low values 1.01 | S. cerevisiae deletion strains, locus YKL160W, strain elf1, hits give low values 0.989 | S. cerevisiae deletion strains, locus YKL190W, strain CNB1, hits give low values 1.01 | S. cerevisiae deletion strains, locus YKR001C, strain vps1, hits give low values 0.992 | S. cerevisiae deletion strains, locus YKR026C, strain gcn3, hits give low values 0.995 | S. cerevisiae deletion strains, locus YKR091W, strain srl3, hits give low values 0.995 | S. cerevisiae deletion strains, locus YLL001W, strain dnm1, hits give low values 0.999 | S. cerevisiae deletion strains, locus YLL026W, hits give low values 1 | S. cerevisiae deletion strains, locus YLL041C, strain sdh2, hits give low values 1.01 | S. cerevisiae deletion strains, locus YLR027C, strain aat2, hits give low values 0.999 | S. cerevisiae deletion strains, locus YLR039C, strain RIC1, hits give low values 1.02 | S. cerevisiae deletion strains, locus YLR058C, strain SHM2, hits give low values 1.02 | S. cerevisiae deletion strains, locus YLR102C, strain apc9, hits give low values 1 | S. cerevisiae deletion strains, locus YLR221C, strain rsa3, hits give low values 1.01 | S. cerevisiae deletion strains, locus YLR258W, strain gsy2, hits give low values 1 | S. cerevisiae deletion strains, locus YLR262C, strain YPT6 (second series), hits give low values 1.01 | S. cerevisiae deletion strains, locus YLR262C, strain YPT6, hits give low values 1.01 | S. cerevisiae deletion strains, locus YLR268W, strain sec22, hits give low values 1.02 | S. cerevisiae deletion strains, locus YLR320W, strain mms22, hits give low values 1.01 | S. cerevisiae deletion strains, locus YLR330W, strain CHS5, hits give low values 1.02 | S. cerevisiae deletion strains, locus YLR342W, strain FKS1 (second series), hits give low values 1.06 | S. cerevisiae deletion strains, locus YLR342W, strain FKS1, hits give low values 1 | S. cerevisiae deletion strains, locus YLR357W, strain rsc2, hits give low values 0.992 | S. cerevisiae deletion strains, locus YLR370C, strain arc18, hits give low values 1 | S. cerevisiae deletion strains, locus YLR371W, strain rom2, hits give low values 1.02 | S. cerevisiae deletion strains, locus YLR384C, strain iki3, hits give low values 0.991 | S. cerevisiae deletion strains, locus YLR418C, strain cdc73, hits give low values 1.03 | S. cerevisiae deletion strains, locus YML016C, strain PPZ1, hits give low values 1.01 | S. cerevisiae deletion strains, locus YML032C, strain rad52, hits give low values 1 | S. cerevisiae deletion strains, locus YML120C, strain ndi1, hits give low values 1.03 | S. cerevisiae deletion strains, locus YML124C, strain tub3, hits give low values 1.01 | S. cerevisiae deletion strains, locus YMR058W, strain fet3, hits give low values 1.02 | S. cerevisiae deletion strains, locus YMR078C, strain ctf18, hits give low values 1.01 | S. cerevisiae deletion strains, locus YMR125W, strain sto1, hits give low values 0.981 | S. cerevisiae deletion strains, locus YMR129W, hits give low values 1.01 | S. cerevisiae deletion strains, locus YMR205C, strain PFK2, hits give low values 1 | S. cerevisiae deletion strains, locus YMR223W, strain ubp8, hits give low values 0.994 | S. cerevisiae deletion strains, locus YMR231W, strain pep5, hits give low values 1 | S. cerevisiae deletion strains, locus YMR263W, strain SAP30, hits give low values 1.01 | S. cerevisiae deletion strains, locus YMR307W, strain GAS1, hits give low values 1.06 | S. cerevisiae deletion strains, locus YNL067W, strain RPL9B, hits give low values 1.02 | S. cerevisiae deletion strains, locus YNL071W, strain lat1, hits give low values 0.996 | S. cerevisiae deletion strains, locus YNL128W, strain TEP1, hits give low values 1.04 | S. cerevisiae deletion strains, locus YNL153C, strain GIM3, hits give low values 1.02 | S. cerevisiae deletion strains, locus YNL209W, strain ssb2, hits give low values 0.985 | S. cerevisiae deletion strains, locus YNL233W, strain BNI4, hits give low values 1.02 | S. cerevisiae deletion strains, locus YNL248C, strain rpa49, hits give low values 0.991 | S. cerevisiae deletion strains, locus YNL250W, strain rad50, hits give low values 1 | S. cerevisiae deletion strains, locus YNL271C, strain bni1, hits give low values 1.01 | S. cerevisiae deletion strains, locus YNL298W, strain CLA4, hits give low values 0.999 | S. cerevisiae deletion strains, locus YNL307C, strain MCK1, hits give low values 1.02 | S. cerevisiae deletion strains, locus YNL322C, strain KRE1 (second series), hits give low values 0.989 | S. cerevisiae deletion strains, locus YNL322C, strain KRE1, hits give low values 1.01 | S. cerevisiae deletion strains, locus YNR049C, strain mso1, hits give low values 1 | S. cerevisiae deletion strains, locus YNR052C, strain pop2, hits give low values 1 | S. cerevisiae deletion strains, locus YOL006C, strain TOP1, hits give low values 1.06 | S. cerevisiae deletion strains, locus YOL012C, strain htz1 1.19 | S. cerevisiae deletion strains, locus YOL147C, strain pex11, hits give low values 1.01 | S. cerevisiae deletion strains, locus YOR001W, strain rrp6, hits give low values 1.02 | S. cerevisiae deletion strains, locus YOR061W, strain CKA2, hits give low values 1.01 | S. cerevisiae deletion strains, locus YOR069W, strain VPS5, hits give low values 1.01 | S. cerevisiae deletion strains, locus YOR070C, strain gyp1, hits give low values 1.01 | S. cerevisiae deletion strains, locus YOR080W, strain dia2, hits give low values 1 | S. cerevisiae deletion strains, locus YOR083W, strain WHI5, hits give low values 0.955 | S. cerevisiae deletion strains, locus YOR106W, strain vam3, hits give low values 0.984 | S. cerevisiae deletion strains, locus YOR136W, strain idh2, hits give low values 1.01 | S. cerevisiae deletion strains, locus YOR144C, strain elg1, hits give low values 1.01 | S. cerevisiae deletion strains, locus YOR184W, strain ser1, hits give low values 1.01 | S. cerevisiae deletion strains, locus YOR265W, strain rbl2, hits give low values 1.01 | S. cerevisiae deletion strains, locus YOR270C, strain vph1, hits give low values 0.97 | S. cerevisiae deletion strains, locus YOR290C, strain snf2, hits give low values 1.01 | S. cerevisiae deletion strains, locus YOR316C, strain cot1, hits give low values 1 | S. cerevisiae deletion strains, locus YPL051W, strain arl3, hits give low values 0.994 | S. cerevisiae deletion strains, locus YPL055C, strain LGE1, hits give low values 1 | S. cerevisiae deletion strains, locus YPL078C, strain atp4, hits give low values 0.989 | S. cerevisiae deletion strains, locus YPL106C, strain sse1, hits give low values 0.959 | S. cerevisiae deletion strains, locus YPL240C, strain hsp82, hits give low values 0.998 | S. cerevisiae deletion strains, locus YPL241C, strain CIN2, hits give low values 1.01 | S. cerevisiae deletion strains, locus YPR119W, strain clb2, hits give low values 0.996 | S. cerevisiae deletion strains, locus YPR141C, strain kar3, hits give low values 1 | S. cerevisiae deletion strains, locus YPR163C, strain tif3, hits give low values 1.01 | S. cerevisiae deletion strains, locus YPR167C, strain met16, hits give low values 0.998 | S. cerevisiae deletion strains, strain wtn01, hits give low values 1 | S. cerevisiae strains, strain wild type, hits give low values 1.02
